Screens deposited in PubChem by PCMD.
Shown are actives, neighbours in structure and some others; about 0.58% of the full set was active somewhere.
CatB mix inh – cathepsin B inhibitors from pooled compounds, primary screen, biochemical, compound mixtures, AMC fluorescence | P07858 | Purified cathepsin B, AMC dipeptide fluorescence | hit rate 0.06% among 62,000 | AID 488, 2006 | inhibition, %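 (ten-compound pools at 5 µM per compound and 50 µM total)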; in the data active = inhibition above about 22%, passing the limit was not always enough;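 note: 0% = enzyme without compound and 100% = no enzyme blank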
Cathepsin G inh – human cathepsin G inhibitors, primary screen, biochemical, pooled compound mixtures, AMC fluorescence | P08311 | purified enzyme, AMC-tetrapeptide fluorescence | inhibition, % at 5 µM (by protocol) | hit rate 0.2% among 62,000;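 active = inhibition above 20% in each of the two mixture wells holding the compound; inactive = inhibition of 20% or less in either well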;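 note: 0% = enzyme control without mixture and 100% = blank lacking enzyme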
Target sequence (P08311 21-244 limits assumed): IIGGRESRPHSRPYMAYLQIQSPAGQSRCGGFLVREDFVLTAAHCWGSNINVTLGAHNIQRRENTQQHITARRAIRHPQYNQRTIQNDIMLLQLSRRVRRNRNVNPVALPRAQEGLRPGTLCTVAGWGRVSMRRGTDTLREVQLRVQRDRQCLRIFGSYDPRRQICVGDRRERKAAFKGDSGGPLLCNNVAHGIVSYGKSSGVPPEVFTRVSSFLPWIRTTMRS
C1s inh – complement C1s protease inhibitors, primary screen, biochemical, 10-compound mixtures; Complement C1s subcomponent (Homo sapiens), P09871; purified C1s, fluorogenic AMC substrate, pooled mixtures; mean inhibition % of two 10-compound mixtures (hits give high values), % at 5 µM (by protocol); hit rate 0.16% among 62,000; AID 538, 2006;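 active = inhibition above 20% in each of the two 10-compound mixture wells holding the compound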;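 note: 0% = enzyme wells lacking compound mixture and 100% = no-enzyme blank wells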
CatB block – human cathepsin B inhibitors, primary screen, biochemical, fluorogenic substrate; P07858; purified cathepsin B, fluorescence; inhibition, %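 (tested at 10 µM)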; hit rate 0.1% among 63,000; AID 453, 2006; in the data active = inhibition above about 21%;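 note: 0% = enzyme with no compound and 100% = no enzyme blank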
CatL block – inhibitors of human cathepsin L, biochemical; purified cathepsin L, fluorogenic substrate, fluorescence; hit rate 0.17% among 58,000; Procathepsin L (Homo sapiens), P07711; inhibition, %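 (tested at 10 µM)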; in the data active = inhibition above about 45%;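 note: 0% = enzyme with no compound and 100% = no enzyme blank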
CatS block – inhibitors of human cathepsin S, biochemical, compound mixtures; P25774; recombinant cathepsin S, AMC dipeptide fluorescence, pooled mixtures; inhibition, %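 (tested at 5 µM per compound within 10-compound mixtures)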; hit rate 0.06% among 62,000; in the data active = inhibition above about 32%, passing the limit was not always enough;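 note: 0% = enzyme without compound and 100% = blank without enzyme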
Target sequence (P25774 115-331 limits assumed): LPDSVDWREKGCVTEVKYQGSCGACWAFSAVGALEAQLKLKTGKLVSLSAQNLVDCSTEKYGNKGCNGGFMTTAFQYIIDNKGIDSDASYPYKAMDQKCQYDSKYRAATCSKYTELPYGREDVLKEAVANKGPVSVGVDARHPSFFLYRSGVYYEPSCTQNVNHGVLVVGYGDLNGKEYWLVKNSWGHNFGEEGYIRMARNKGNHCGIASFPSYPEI
* marks the source's active call; other numbers are inactive results; . = no result given.

SMILES	CatB mix inh	Cathepsin G inh	C1s inh	CatB block	CatL block	CatS block
CC(C)(C)OC(=O)N[C@@H](Cc1ccccc1)c1nnc(S(=O)(=O)Cc2ccccc2)o1	-1.9	82.7*	5.1	0.5	12.9	-6.2
CCc1ccccc1N(C(=O)c1cccs1)C1C=CS(=O)(=O)C1 (stereo not given)	3.0	15.3	60.2*	6.5	7.3	10.5
COC(=O)c1ccc(NC(=O)c2ccc(CN3CCOCC3)cc2)cc1	1.2	-29.5	-28.9	1.3	84.1*	6.4
CC(=O)n1nc(-c2ccco2)nc1N	5.9	-7.8	-39.9	9.4	24.6	9.4
O=C(CN1CCN(C2CCCCC2)CC1)NCCC1=CCCCC1	0.6	7.8	11.5	-0.3	1.7	0.5
CCCCOc1ccccc1NC(=O)Cn1c(-c2nonc2N)nc2ccccc21	-3.2	-13.9	-163.2	53.7*	60.0*	-6.6
COc1ccc(C(=O)n2nc(-c3ccco3)nc2SC)cc1OC	3.0	39.6*	70.1*	7.1	.	-2.0
Cc1ccc2c(c1)CC1(CN2C)C(=O)OC2(CCCCC2)OC1=O	-2.5	6.7	2.3	0.0	-3.2	8.2
COc1ccc2c(c1)CCc1c(C(=O)NCc3ccc(F)cc3)noc1-2	4.1	92.5*	43.9*	-1.3	-18.4	-6.1
COC(=O)c1ccc(C(=O)OC)c(NC(=O)c2cc3ccccc3o2)c1	.	.	.	1.6	8.2	.
CCc1nc(SCc2ccc(C(=O)OC)o2)c2c(=O)n(C)c(=O)n(C)c2n1	4.0	10.4	9.0	-0.1	.	4.7
CSc1nc(-c2ccco2)nn1C(=O)c1cccs1	-0.5	58.6*	67.6*	0.7	13.7	3.7
COc1ccc(NC2=NCCC(=O)N2Cc2cccs2)cc1	-2.2	9.7	2.6	0.2	0.4	-2.9
Cc1cc(NC(=O)c2cc3nc(C4CC4)cc(C(F)(F)F)n3n2)no1	0.9	13.5	22.2*	6.3	12.5	9.6
COc1ccccc1C(=O)n1nc(-c2ccco2)nc1N	0.9	12.9	-5.3	0.4	8.3	9.7
Cc1ccc(OCC(=O)Nc2ccc(N3CCOCC3)cc2)cc1	2.5	44.9	60.0*	3.1	5.2	-5.2
CCOC(=O)c1sc(=S)n(-c2cc(F)ccc2F)c1N	-0.2	2.7	-22.3	6.8	104.3*	-4.0
CC(C)(C)OC(=O)NCCCCCc1nnc(SCC(=O)Nc2cccc(Cl)c2)o1	7.2	7.4	39.6	3.2	6.4	15.3
Nc1ccc2ncccc2c1N	.	.	.	7.3	79.4*	.
Nc1nonc1-c1noc(N2CCCCC2)n1	6.2	4.6	2.4	23.9*	36.2	0.0
CCOC(=O)Cn1c(-c2nonc2NC(=O)c2ccccc2F)nc2ccccc21	-0.1	6.0	8.4	1.6	-14.0	-3.8
CCn1c(C)nc2cc(C(=O)OCCC(F)(F)F)ccc21	-2.2	0.6	-39.9	2.9	2.5	8.4
CC(C)(C)c1ccc(C(=O)C=[N+]=[N-])cc1	.	.	.	2.8	-19.0	.
COC(=O)c1cc(Br)c(=O)n(-c2ccc(C(C)=O)cc2)c1	3.9	7.4	-3.0	3.9	4.7	2.9
N#Cc1c(C(F)(F)F)cc(C2CC2)[nH]c1=O	-5.0	-10.4	-80.5	-1.2	.	-7.2
SMILES	CatB mix inh	Cathepsin G inh	C1s inh	CatB block	CatL block	CatS block
CCc1cc(=O)oc2cc(C)cc(OC(=O)c3ccco3)c12	-0.2	17.8	37.8*	-6.7	9.6	-3.5
COc1ccc(-n2c(=O)c3c4c(sc3n3cnnc23)CC(C)CC4)cc1 (stereo not given)	9.0	0.1	-3.3	-2.6	48.2*	31.0
CN1CCN(S(=O)(=O)c2ccc(Br)s2)CC1	1.2	-2.8	-2.4	3.4	97.1*	8.9
Nc1nonc1C(=O)OCC(=O)N1CCOCC1	7.7	-0.3	-3.6	30.6*	7.7	0.0
COc1ccc2c(c1)CCc1c(C(=O)NCCc3ccc(OC)c(OC)c3)noc1-2	0.5	52.3	-15.5	1.9	8.6	-1.2
C=CCOc1c(CNc2nccs2)cccc1OCC	4.1	12.1	15.0	2.8	0.9	3.0
CCOc1ccccc1NC(=O)CCC(=O)O	10.4	15.3	39.9	0.8	-0.1	-4.5
CCN(CC)c1ccc(/C=N/n2c(=S)[nH]nc(C)c2=O)cc1	1.7	6.1	11.7	7.2	104.2*	-6.4
COc1ccc(S(=O)(=O)Nc2nnc(C(C)(C)C)s2)cc1	-4.3	3.8	2.1	-2.9	.	0.7
COc1ccc(CNc2nc(-c3cccnc3)nn2C(=O)c2ccco2)cc1	-6.6	11.7	-0.2	1.2	-6.5	-2.0
CCOc1nc(C#N)nc(N2CCCCC2)n1	10.7	-3.9	-3.0	15.1	58.6*	36.5*
CCC(C)n1c(-c2cccs2)nc2nc3ccccc3nc21 (stereo not given)	0.3	-6.4	-20.6	-15.1	-73.5	-2.0
Nc1nonc1-c1nc2ccccc2n1CC(=O)N1CCN(c2ccc(F)cc2)CC1	9.9	1.2	-3.7	36.9*	.	4.0
CCOC(=O)c1cnc2sc3c(n2c1=O)CCCC3	-4.7	-3.1	-34.4	-4.6	-136.6	1.4
CC(=O)OC1(C(F)(F)F)Oc2ccccc2NC1=O (stereo not given)	60.7*	-2.2	-1.0	74.7*	85.2*	22.0
COc1ccc(-c2nc(SC)n(C(=O)c3ccco3)n2)cc1	4.7	20.0*	62.7*	5.5	.	12.9
O=C(OCC(=O)N1CCOCC1)c1ccc[nH]c1=O	2.0	1.7	3.5	0.2	3.7	-5.5
O=C(C(Cc1ccccc1)N1C(=O)C2C3C=CC(C3)C2C1=O)N1CCCCCC1 (stereo not given)	-2.0	-4.6	34.5	1.3	-14.2	-5.1
O=S(=O)(Nc1nnc(-c2ccccc2)s1)c1ccc(Cl)cc1	8.4	7.8	12.4	6.7	104.7*	-0.9
Cc1nn(C)c(C)c1NC(=O)c1ccnn1C	4.4	14.5	21.0*	5.2	9.0	-2.3
CN1CC2(Cc3c1ccc1ccccc31)C(=O)OC(C)(C)OC2=O	-5.8	42.0*	-36.0	-0.3	-4.2	-6.8
COc1ccc(CCn2nnnc2C(C(C)C)N2CCN(c3ncccn3)CC2)cc1OC (stereo not given)	1.1	6.7	10.0	-1.2	-11.5	0.5
O=C(CC1Oc2ccccc2NC1=O)NC1CC1 (stereo not given)	-0.3	9.0	2.9	-4.2	.	0.0
Cc1nc(CNS(=O)(=O)c2cc(C)c(C)cc2C)cs1	6.5	7.2	56.9*	3.2	9.3	26.1
Cc1ccc(-c2cc(C(=O)NCc3ccccn3)no2)cc1	6.8	8.2	65.3*	2.7	13.7	16.4
Cc1ccc(NC(=O)CCn2nc(C)cc2C)c(C)c1	4.3	10.0	5.4	3.3	-1.4	12.2
COc1ccc2c(c1)CCc1c(C(=O)Nc3ccc(OC)c(OC)c3)noc1-2	5.0	37.1*	18.7	-0.6	-1.0	-3.8
Cc1ccc(S(=O)(=O)NC(=O)COc2ccccc2C(N)=O)cc1	2.9	14.3	16.5	-0.1	-4.0	-1.7
